Pf growth 96h: P. falciparum growth inhibition at 96 hours; P. falciparum luciferase reporter growth, 96 h; Potency, µM (doses to about 28.7 µM), usual class: inhibitors; 6.9% of 320,000 active
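Compounds incubated with erythrocytes infected by luciferase-expressing P. falciparum (2% hematocrit, 0.05% parasitemia final) for 96 hours, 37 C in 5% CO2. Growth inhibition scored as decreased luciferase luminescence.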
Pf growth 48h: inhibits P. falciparum growth in the first generation, 48 h. P. falciparum luciferase growth in erythrocytes, 48 h. Potency, µM (series often up to 28.7 µM), hits mostly inhibitors. 5.9% of 310,000 active. AID 504832
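Parasite viability was followed by luminescence of a genomically integrated firefly luciferase. Cultures held 0.1% parasitemia at 2% hematocrit (final), incubated under 5% CO2 at 37 C.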
CHX counter: affects cycloheximide protein synthesis inhibition readout, counter-screen. max response, %. 12% of 300,000 active. cell reporter, cycloheximide protein synthesis inhibition counterscreen; in the data active = max response mostly above about 13%, no sharp cut-off; inactive = mostly below about 14%; note: read at 38.3 µM for the half of the compounds with a filed dose
NS1 function inh: blocks influenza NS1 protein function; Potency, µM (top dose mostly 46.1 µM); 0.4% of 270,000 active; calls by dose curve; note: actives are rising curves; nearly all actives have a fitted effect of over 50% in size
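S. cerevisiae expressing influenza A NS1, grown in glucose, washed, then diluted 1:100 into pH 6.0 -URA galactose medium with 23 nl compound. Growth recovery read as OD600; NS1-free strain serves as control.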
Shiga inhibitor: Shiga toxin inhibition | inhibition, % at 38.7 µM | 9.2% of 290,000 active | Vero cells, Shiga toxin protein synthesis inhibition reporter | AID 2315; in the data active = inhibition mostly above about 28%, no sharp cut-off; inactive = mostly below about 43%
Sm TGR inh: S. mansoni TGR enzyme inhibition; purified TGR, DTNB reduction, TNB absorbance 405 nm; Potency, µM (doses to about 114 µM), usual class: inhibitors; 3% of 360,000 active; note: nearly all actives have a fitted effect of over 60% in size
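Kinetic colorimetric format: TGR-catalysed, NADPH-driven DTNB reduction monitored via TNB absorbance. Enzyme dispensed at 20 nM; compound exposure 15 min at room temperature before reaction start.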
Numbers stand for hits; – = inactive; ? = inconclusive; · = no result given; + = active, no number; [ ] = remark or other dose. The list is not random: actives were taken first. Their share in the collection is about 21%. Unless noted, calls come from the whole dose curve; as a rule, active = well fitted curve in the direction sought with a large enough effect; inconclusive = small, poorly fitted or top-dose-only effect, or another doubt; inactive = no such curve, though single readings can be large; an effect the other way counts as inactive or inconclusive.

SMILES	Pf growth 96h	Pf growth 48h	CHX counter	NS1 function inh	Shiga inhibitor	Sm TGR inh
O=C(N/N=C/c1ccc([N+](=O)[O-])o1)c1cc2ccccc2o1	?	?	–	–	–	?
CCOc1ccc(NC(=O)CSc2nc3c(oc4ccccc43)c(=O)n2-c2cc(C)cc(C)c2)cc1	·	·	·	·	·	–
Fc1ccccc1CNc1cc(Cl)cc(Cl)c1	–	–	–	–	–	–
CC(C)(C)c1ccc(OCC(=O)N2CCN(C=O)CC2)cc1	–	–	–	–	–	–
Cc1cccc(NC(=S)N(CCc2nc3cc(C)c(C)cc3[nH]2)Cc2cccnc2)c1	–	?	–	–	–	–
COc1ccc(OC)c(CNC(=O)C2CCN(S(=O)(=O)c3ccc4[nH]c(=O)oc4c3)CC2)c1	·	·	·	·	·	–
COc1ccc(CNS(=O)(=O)c2cc(Br)cc3c2N(C(C)=O)C(C)C3)cc1 (stereo unspecified)	4.15µM	–	–	–	–	–
COc1cccc(N2CCN(C(=O)Nc3ccccc3Cl)CC2)c1	–	–[5.75 µM]	–	·	–	–
CCCn1cc(SCC(=O)NC2CCCC2)c2ccccc21	?	9.3µM	–	–	–	–
CCOC(=O)Cn1c(=NC(=O)c2cccs2)sc2cc(C(=O)OC)ccc21	–	–	44	–	72	–
CC(=O)Nc1ccc(NC(=O)CNC(=O)c2sc3ccccc3c2Cl)cc1	–	–	·	·	·	–
O=C(Nc1ccccc1)c1cc2ccccc2c(=O)s1	–	–	41	–	36	–
COc1ccc(OCC(=O)N2CCc3ccccc3C2)cc1	?	–	–	–	·	–
Cc1ccnc(NC(c2ccccc2F)c2ccc3cccnc3c2O)c1 (stereo unspecified)	·	·	·	·	·	2.24µM
CCOc1ccc(CCNC(=O)c2cc(C)nc3ccccc23)cc1OCC	?	–	–	–	–	–
Cc1cccn2c(=O)c(C(=O)NC3CCCCC3C)c(O)nc12 (stereo unspecified)	?	13.1µM	·	·	·	–
O=C(Nc1cnc2ccccc2c1)c1cccc(-n2cnnn2)c1	–[5.75 µM]	0.12µM	88	?	164	–
COc1cc(/C=C(\C#N)c2ccccn2)ccc1OCc1ccccc1	?	9.3µM	31	–	77	–
COc1ccc2nc3ccccc3nc2c1	–	–	40	–	69	–
Cc1ccccc1Nc1nc(N)nc(CSCc2c(C)noc2C)n1	–	–	–	–	–	–
COc1ccc(NC(=O)c2cc(-c3ccco3)nc3ccccc23)cc1S(=O)(=O)N1CCOCC1	?	?	–	?	–	7.94µM
Cc1ccc(NC(=O)COc2ccc3c(c2)OCO3)c(C)c1	–	–	·	·	·	–
Cc1ccc(NC(=O)[C@H](C)NC(=O)C2CCN(C(=O)[C@@H](N)CC(C)C)CC2)cc1	–	–	–	–	–	–
Cc1cccc([C@@H]2[C@@H]3C(=O)N(Cc4ccccc4)C(=O)[C@@H]3[C@]3(CC(C)C)C(=O)N(c4cccc(F)c4)C(=O)N23)c1	?	9.28µM	·	·	·	–
COC(=O)c1ccc(NC(=O)C(c2ccccc2)N2Cc3ccccc3C2=O)cc1 (stereo unspecified)	·	·	·	·	·	–
SMILES	Pf growth 96h	Pf growth 48h	CHX counter	NS1 function inh	Shiga inhibitor	Sm TGR inh
Cc1cc(C)cc(Oc2ccc(N)cc2)c1	12µM	–	–	–	–	–
COc1ccc(Nc2nc(-c3ccccc3)nc3ccccc23)cc1S(=O)(=O)N1CCOCC1	13.1µM	?	–	?	–	–
CS(=O)(=O)Nc1cccc(-c2cnc3ccccc3n2)c1	–	–	37	–	85	–
Nc1ccc(-c2ccc(C(=O)O)s2)cn1	–	–	–	·	–	–
O=C(Nc1ccccc1)Nc1ccc2snnc2c1	3.3µM	?	41	–	58	–
Oc1c(C=Nc2ccccc2)sc2ccccc12	–	?	–	–	–	–
CN(C)CCC#CC1(O)c2ccccc2-c2ccccc21	–	–	–	–	–	–
CCc1ccc(NC(=O)C(=O)NCC(c2cccnc2)N2CCOCC2)cc1 (stereo unspecified)	·	·	·	·	·	–
COc1ccc(C/C(C)=N/NC(=O)c2cccnc2)cc1	–	–	27	–	–	–
Cc1cccc(C)c1NC(=O)C(=O)NCCc1c[nH]c2ccccc12	?	5.22µM	–	·	–	–
O=C(NCc1n[nH]c(=S)n1-c1ccc(Cl)c(Cl)c1)c1ccco1	15µM	?	–	–	–	–
Cc1ccn2c(=O)c(C(=O)NC3CCCCC3C)c(O)nc2c1 (stereo unspecified)	?	2.33µM	·	·	·	–
COc1ccc(CCNc2nc3ccccc3n3nnnc23)cc1OC	–	·	–	–	–	–
CC(C)(C)OC(=O)NCc1ccc(CNC(=O)c2[nH]cnc2C(=O)NC2CCN(C(=O)OC(C)(C)C)CC2)cc1	?	5.86µM	·	·	·	–
COc1ccc(-n2nc(C(=O)NCC(=O)N3CCC4(CC3)OCCO4)c3ccccc3c2=O)cc1	–	–	–	–	–	–
Cc1ccc(CN(Cc2cc3cc(C)ccc3[nH]c2=O)C(=O)N2CCOCC2)cc1	?	6.6µM	–	–	–	–
COc1cccc(N2C(=O)[C@H]3C(C(=O)c4cnccn4)=NN[C@H]3C2=O)c1	–	–	–	–	–	45µM
Cc1cc(C(=O)COC(=O)C2=COCCO2)c(C)n1-c1ccc2c(c1)OCO2	–	·	66	–	138	–[11.4 µM]
COc1ccc(CNC(=O)CN(C)S(=O)(=O)c2ccc3c(c2)c(=O)n(C)c(=O)n3C)cc1	?	?	–	–	–	–
O=C(N/N=C/c1cccs1)c1cc(-c2cccc3ccccc23)n[nH]1	–	–	47	–	–	–
CCOC(=O)c1ccc(NC(=O)COc2ccccc2CNC2CCCC2)cc1	–	4.7µM	–	–	–	–
COc1cc(C)c(CNCCc2c[nH]c3ccccc23)cc1C	–	?	–	–	–	–
CCOC(=O)Cn1c(=NC(=O)CC)sc2c(C)cc(C)cc21	–	?	–	–	–	–
CCOC(=O)CCCCC(=O)c1[nH]c(=O)[nH]c1C[n+]1ccccc1	–	?	–	·	–	6.31µM
C=CCOc1ccccc1/C=N/NC(=O)Cc1ccc(C)cc1	–	–	–	–	–	–
SMILES	Pf growth 96h	Pf growth 48h	CHX counter	NS1 function inh	Shiga inhibitor	Sm TGR inh
Cc1csc(=O)n1CC(=O)OCc1cccc2ccccc12	–	–	45	–	79	–
CC1=C(C(=O)Nc2ccccc2)C(c2cccc(Cl)c2)n2nc(SCC(=O)c3ccc(C)cc3)nc2N1 (stereo unspecified)	·	·	·	·	·	–
COc1cn(-c2ccccc2)nc1C(=O)NCc1ccccc1	–	–	–	–	–	–
C/C(=N\NC(=O)c1n[nH]c2c1CCC2)c1ccco1	–	–	25.8	–	–	–
Cc1[nH]nc(-c2ccc(OCc3cnn(-c4ccccc4)c3)c(C)c2O)c1Oc1ccccc1	?	?	–	–	–	–
CC(=O)Nc1cccc(NC(=O)C2CC(=O)N(CCc3ccc(F)cc3)C2)c1 (stereo unspecified)	–	–	–	–	–	–

Screening results from PubChem.
